# In the supplement of paper PMC11732987, “Enantioselective OTUD7B fragment discovery through chemoproteomics screening and high-throughput optimisation” (Communications Chemistry, 2025):
# Key:
# Experiment in all cases: log2 ratio of Biotin-Ahx-Ub-VS probe labelling (fragment/DMSO); higher = less target engagement (more negative = stronger competition), active = hit call of the paper (q ≤ 0.05, log2 ratio ≤ -1)
# Settings in all cases: compound concentration: 200 uM; treatment time: 3 h
# [1] = compound: CC(C)CN(C1CC1)C(=O)CCl
# Method in brief: (§1)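 Fragment (200 µM) or vehicle was incubated for 3 h with triplicate HEK293T lysate samples of 495 µg, which were then treated with Biotin-Ahx-Ub-VS at 0.5 µM final for 1 h. Labelled DUBs were enriched on NeutrAvidin, digested with LysC and trypsin, and analysed by diaPASEF LC-MS/MS. Values are average log2 fragment/vehicle ratios from an unpaired t-test on global-median-normalised Spectronaut label-free quantities, using proteins with ≥2 unique peptides.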
# [2] = compound: CC(NC(=O)CCl)c1cccs1
# Method in brief: as §1
# [3] = compound: CC1CCCCC1NC(=O)CCl
# Method in brief: as §1
# [4] = compound: CC1CCCCN1C(=O)CCl
# Method in brief: as §1
# [5] = compound: CC1CN(CC(C)O1)C(=O)CCl
# Method in brief: as §1
# [6] = compound: CN(C1CCCCC1)C(=O)CCl
# Method in brief: as §1
# [7] = compound: Cc1cc(NC(=O)CCl)no1
# Method in brief: as §1
# [8] = compound: Cc1cccc(NC(=O)CCl)c1
# Method in brief: as §1
# [9] = compound: Cc1nc(NC(=O)CCl)sc1C
# Method in brief: as §1
# [10] = compound: Cc1nnc(NC(=O)CCl)s1
# Method in brief: as §1
# [11] = compound: Cl.Cc1ncsc1CNC(=O)CCl
# Method in brief: as §1
# [12] = compound: ClCC(=O)N1CCCCCCC1
# Method in brief: as §1
# [13] = compound: ClCC(=O)NC1(CCCC1)C#N
# Method in brief: as §1
# [14] = compound: ClCC(=O)NCC1CCC1
# Method in brief: as §1
# [15] = compound: ClCC(=O)NCC1CCCO1
# Method in brief: as §1
# [16] = compound: ClCC(=O)NCc1ccco1
# Method in brief: as §1
# [17] = compound: ClCC(=O)Nc1cccc(Cl)c1
# Method in brief: as §1
# Sequence of UniProt Q70EL1 (Q70EL1 whole entry): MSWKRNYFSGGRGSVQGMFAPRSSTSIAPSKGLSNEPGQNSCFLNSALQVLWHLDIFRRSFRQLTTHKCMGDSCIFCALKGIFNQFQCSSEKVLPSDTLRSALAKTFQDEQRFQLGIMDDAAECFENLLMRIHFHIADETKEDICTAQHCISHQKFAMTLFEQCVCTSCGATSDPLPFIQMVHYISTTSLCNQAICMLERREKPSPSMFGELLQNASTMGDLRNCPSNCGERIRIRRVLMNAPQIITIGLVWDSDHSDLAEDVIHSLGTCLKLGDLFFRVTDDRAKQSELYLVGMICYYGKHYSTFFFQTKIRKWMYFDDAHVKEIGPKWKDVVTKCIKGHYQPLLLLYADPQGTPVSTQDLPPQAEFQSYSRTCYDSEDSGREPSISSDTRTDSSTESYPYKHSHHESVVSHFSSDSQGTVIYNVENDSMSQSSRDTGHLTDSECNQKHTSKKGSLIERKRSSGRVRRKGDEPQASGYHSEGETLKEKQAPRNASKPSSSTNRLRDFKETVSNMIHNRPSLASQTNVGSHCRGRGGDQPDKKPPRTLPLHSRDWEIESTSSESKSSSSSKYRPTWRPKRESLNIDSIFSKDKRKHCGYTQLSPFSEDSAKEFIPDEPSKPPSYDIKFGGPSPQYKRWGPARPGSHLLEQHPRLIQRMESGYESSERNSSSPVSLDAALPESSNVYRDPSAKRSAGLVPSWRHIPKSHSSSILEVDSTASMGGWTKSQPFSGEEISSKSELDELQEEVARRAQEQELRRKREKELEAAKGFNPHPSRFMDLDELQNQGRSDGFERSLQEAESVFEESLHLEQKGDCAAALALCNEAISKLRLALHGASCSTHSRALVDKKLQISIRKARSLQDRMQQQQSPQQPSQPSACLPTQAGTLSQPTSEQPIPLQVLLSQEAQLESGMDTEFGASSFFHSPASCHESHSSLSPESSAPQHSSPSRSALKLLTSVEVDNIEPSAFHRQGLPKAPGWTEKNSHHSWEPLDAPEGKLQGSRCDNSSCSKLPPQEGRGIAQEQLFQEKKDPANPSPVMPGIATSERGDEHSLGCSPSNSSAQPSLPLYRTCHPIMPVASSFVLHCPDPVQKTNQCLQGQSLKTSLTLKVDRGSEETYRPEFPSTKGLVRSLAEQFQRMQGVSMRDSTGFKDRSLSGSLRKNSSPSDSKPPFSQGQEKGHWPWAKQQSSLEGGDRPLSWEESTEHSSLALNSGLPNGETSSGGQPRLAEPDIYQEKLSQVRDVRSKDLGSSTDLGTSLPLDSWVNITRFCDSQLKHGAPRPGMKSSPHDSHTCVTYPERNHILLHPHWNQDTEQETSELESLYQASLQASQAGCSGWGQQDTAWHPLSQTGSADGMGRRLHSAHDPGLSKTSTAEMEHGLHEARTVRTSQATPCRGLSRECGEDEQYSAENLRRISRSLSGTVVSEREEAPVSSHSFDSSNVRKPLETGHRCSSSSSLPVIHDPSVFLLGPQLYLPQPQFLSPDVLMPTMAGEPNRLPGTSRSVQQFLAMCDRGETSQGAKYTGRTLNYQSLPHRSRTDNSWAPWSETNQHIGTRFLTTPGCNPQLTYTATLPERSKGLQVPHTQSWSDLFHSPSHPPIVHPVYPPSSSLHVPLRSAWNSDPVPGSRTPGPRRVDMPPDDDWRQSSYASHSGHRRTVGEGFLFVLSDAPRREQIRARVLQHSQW
# Sequence of UniProt P45974 (P45974 whole entry): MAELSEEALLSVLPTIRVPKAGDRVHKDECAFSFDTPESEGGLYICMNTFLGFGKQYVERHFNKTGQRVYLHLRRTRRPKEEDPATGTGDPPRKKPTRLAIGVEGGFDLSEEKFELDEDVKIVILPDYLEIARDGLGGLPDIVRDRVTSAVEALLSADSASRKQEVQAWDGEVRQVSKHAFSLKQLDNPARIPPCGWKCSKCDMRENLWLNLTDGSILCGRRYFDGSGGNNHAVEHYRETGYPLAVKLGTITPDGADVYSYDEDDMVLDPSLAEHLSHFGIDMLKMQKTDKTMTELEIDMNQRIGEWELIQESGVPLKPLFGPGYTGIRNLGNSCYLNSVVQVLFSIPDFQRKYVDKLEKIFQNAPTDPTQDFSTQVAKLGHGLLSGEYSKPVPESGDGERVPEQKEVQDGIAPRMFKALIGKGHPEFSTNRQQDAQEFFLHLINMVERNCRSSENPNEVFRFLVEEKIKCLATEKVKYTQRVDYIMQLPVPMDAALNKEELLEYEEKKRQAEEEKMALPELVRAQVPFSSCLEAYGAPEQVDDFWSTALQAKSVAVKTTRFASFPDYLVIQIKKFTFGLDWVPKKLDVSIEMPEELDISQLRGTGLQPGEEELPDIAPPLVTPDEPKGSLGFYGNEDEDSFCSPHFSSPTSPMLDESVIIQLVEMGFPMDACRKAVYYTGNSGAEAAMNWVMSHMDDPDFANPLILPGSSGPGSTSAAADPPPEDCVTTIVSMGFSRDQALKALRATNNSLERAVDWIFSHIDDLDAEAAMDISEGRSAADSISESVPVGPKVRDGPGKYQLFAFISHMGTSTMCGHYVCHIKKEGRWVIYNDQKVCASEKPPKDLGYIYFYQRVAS
# Sequence of UniProt Q6GQQ9 (Q6GQQ9 whole entry): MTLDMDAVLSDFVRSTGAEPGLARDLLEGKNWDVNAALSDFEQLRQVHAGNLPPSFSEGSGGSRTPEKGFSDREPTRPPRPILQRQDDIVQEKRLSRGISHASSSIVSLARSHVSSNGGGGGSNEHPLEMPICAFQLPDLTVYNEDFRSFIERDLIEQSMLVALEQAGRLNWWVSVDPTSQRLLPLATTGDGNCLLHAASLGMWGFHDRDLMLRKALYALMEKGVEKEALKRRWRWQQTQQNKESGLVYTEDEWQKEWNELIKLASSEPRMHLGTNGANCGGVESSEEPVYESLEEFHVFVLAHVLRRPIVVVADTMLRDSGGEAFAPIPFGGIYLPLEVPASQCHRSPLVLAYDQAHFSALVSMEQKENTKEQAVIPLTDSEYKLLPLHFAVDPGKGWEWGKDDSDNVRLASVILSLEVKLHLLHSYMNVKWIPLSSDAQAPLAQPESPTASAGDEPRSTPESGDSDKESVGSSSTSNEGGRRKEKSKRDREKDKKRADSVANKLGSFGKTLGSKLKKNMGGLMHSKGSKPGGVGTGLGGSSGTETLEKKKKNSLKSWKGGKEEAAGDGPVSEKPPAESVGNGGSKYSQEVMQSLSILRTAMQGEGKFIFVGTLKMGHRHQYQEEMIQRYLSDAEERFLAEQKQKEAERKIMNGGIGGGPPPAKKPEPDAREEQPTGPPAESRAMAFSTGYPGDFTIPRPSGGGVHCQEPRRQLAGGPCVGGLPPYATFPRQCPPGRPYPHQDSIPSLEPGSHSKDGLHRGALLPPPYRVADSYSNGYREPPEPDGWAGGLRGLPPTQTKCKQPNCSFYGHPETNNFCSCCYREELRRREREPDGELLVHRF
# Sequence of UniProt O00487 (O00487 whole entry): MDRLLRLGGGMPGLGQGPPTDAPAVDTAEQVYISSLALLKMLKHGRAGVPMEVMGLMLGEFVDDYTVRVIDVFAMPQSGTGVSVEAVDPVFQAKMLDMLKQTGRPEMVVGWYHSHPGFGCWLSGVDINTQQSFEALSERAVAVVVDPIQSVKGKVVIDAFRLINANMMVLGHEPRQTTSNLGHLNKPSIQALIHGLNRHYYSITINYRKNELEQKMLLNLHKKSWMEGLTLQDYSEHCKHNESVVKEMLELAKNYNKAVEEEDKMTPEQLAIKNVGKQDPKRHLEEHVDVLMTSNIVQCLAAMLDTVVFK
# Sequence of UniProt Q9Y5T5 (Q9Y5T5 whole entry, looked up): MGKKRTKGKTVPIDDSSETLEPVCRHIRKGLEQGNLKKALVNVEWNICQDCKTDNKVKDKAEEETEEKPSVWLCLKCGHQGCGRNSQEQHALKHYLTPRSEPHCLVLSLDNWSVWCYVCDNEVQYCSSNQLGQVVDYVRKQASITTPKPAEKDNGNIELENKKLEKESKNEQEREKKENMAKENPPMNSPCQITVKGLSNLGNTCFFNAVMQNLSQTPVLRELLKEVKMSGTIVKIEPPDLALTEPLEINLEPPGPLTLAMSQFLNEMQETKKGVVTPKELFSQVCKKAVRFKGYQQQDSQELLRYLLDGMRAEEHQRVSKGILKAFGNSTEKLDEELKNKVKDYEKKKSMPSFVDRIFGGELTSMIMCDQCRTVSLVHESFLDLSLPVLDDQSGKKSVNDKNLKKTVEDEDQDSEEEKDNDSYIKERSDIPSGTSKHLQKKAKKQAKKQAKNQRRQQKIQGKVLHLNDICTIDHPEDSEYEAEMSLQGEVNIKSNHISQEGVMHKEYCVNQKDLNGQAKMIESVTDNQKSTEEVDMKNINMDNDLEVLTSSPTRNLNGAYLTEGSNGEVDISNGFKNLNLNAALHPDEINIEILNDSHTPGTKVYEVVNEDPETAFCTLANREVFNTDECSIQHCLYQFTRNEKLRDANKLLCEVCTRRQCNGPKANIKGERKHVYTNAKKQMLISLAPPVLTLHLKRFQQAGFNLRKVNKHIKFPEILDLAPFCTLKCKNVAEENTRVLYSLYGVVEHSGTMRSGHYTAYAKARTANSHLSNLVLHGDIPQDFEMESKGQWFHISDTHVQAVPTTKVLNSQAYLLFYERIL
# Sequence of UniProt Q5T2D3 (Q5T2D3 whole entry): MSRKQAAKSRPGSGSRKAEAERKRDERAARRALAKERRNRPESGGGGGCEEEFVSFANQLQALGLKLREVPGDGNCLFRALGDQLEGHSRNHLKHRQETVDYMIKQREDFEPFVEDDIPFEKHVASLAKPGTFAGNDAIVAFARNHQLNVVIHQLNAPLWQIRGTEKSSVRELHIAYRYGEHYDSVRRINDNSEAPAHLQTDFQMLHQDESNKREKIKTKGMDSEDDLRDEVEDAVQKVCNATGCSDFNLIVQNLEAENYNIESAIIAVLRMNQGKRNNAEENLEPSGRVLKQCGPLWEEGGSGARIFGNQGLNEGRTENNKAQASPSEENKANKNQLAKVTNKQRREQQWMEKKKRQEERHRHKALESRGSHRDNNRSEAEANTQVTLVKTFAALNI
Target,log2 ratio of Biotin-Ahx-Ub-VS probe labelling [1],log2 ratio of Biotin-Ahx-Ub-VS probe labelling [2],log2 ratio of Biotin-Ahx-Ub-VS probe labelling [3],log2 ratio of Biotin-Ahx-Ub-VS probe labelling [4],log2 ratio of Biotin-Ahx-Ub-VS probe labelling [5],log2 ratio of Biotin-Ahx-Ub-VS probe labelling [6],log2 ratio of Biotin-Ahx-Ub-VS probe labelling [7],log2 ratio of Biotin-Ahx-Ub-VS probe labelling [8],log2 ratio of Biotin-Ahx-Ub-VS probe labelling [9],log2 ratio of Biotin-Ahx-Ub-VS probe labelling [10],log2 ratio of Biotin-Ahx-Ub-VS probe labelling [11],log2 ratio of Biotin-Ahx-Ub-VS probe labelling [12],log2 ratio of Biotin-Ahx-Ub-VS probe labelling [13],log2 ratio of Biotin-Ahx-Ub-VS probe labelling [14],log2 ratio of Biotin-Ahx-Ub-VS probe labelling [15],log2 ratio of Biotin-Ahx-Ub-VS probe labelling [16],log2 ratio of Biotin-Ahx-Ub-VS probe labelling [17]
USP34 (UniProt Q70CQ2),-0.0417 (inactive),-0.172 (inactive),-0.119 (inactive),-0.00177 (inactive),-0.247 (inactive),-0.0987 (inactive),-0.256 (inactive),-0.0637 (inactive),-0.0566 (inactive),-0.451 (inactive),-0.0758 (inactive),-0.0409 (inactive),-0.0189 (inactive),0.000583 (inactive),0.219 (inactive),-0.146 (inactive),-0.774 (inactive)
UniProt P51784,-0.051 (inactive),0.138 (inactive),0.0474 (inactive),-0.248 (inactive),-0.0132 (inactive),0.0405 (inactive),-0.202 (inactive),-0.227 (inactive),0.0778 (inactive),-0.209 (inactive),0.0993 (inactive),-0.126 (inactive),-0.072 (inactive),-0.102 (inactive),0.104 (inactive),-0.104 (inactive),-0.628 (inactive)
ALG13 (UniProt Q9NP73),0.0397 (inactive),-0.0404 (inactive),-1.07 (inactive),0.242 (inactive),0.125 (inactive),-0.757 (inactive),-0.0979 (inactive),0.249 (inactive),0.182 (inactive),-0.152 (inactive),-0.305 (inactive),-0.0228 (inactive),0.017 (inactive),0.00528 (inactive),0.149 (inactive),-0.6 (inactive),0.292 (inactive)
UniProt O00487,-0.123 (inactive),-0.134 (inactive),-0.0855 (inactive),-0.115 (inactive),-0.19 (inactive),-0.0571 (inactive),0.0118 (inactive),-0.116 (inactive),-0.0519 (inactive),-0.139 (inactive),0.0936 (inactive),-0.0818 (inactive),-0.263 (inactive),-0.192 (inactive),-0.162 (inactive),-0.0244 (inactive),-0.0223 (inactive)
USP16 (UniProt Q9Y5T5),-0.505 (inactive),-0.513 (inactive),0.199 (inactive),-0.203 (inactive),-0.306 (inactive),-0.171 (inactive),-0.735 (inactive),-0.611 (inactive),-0.0917 (inactive),-0.476 (inactive),0.128 (inactive),-0.675 (inactive),-0.0851 (inactive),-0.131 (inactive),-0.506 (inactive),-0.128 (inactive),-0.24 (inactive)
USP54 (UniProt Q70EL1),0.0698 (inactive),0.582 (inactive),0.646 (inactive),0.245 (inactive),0.658 (inactive),0.179 (inactive),0.204 (inactive),0.439 (inactive),0.226 (inactive),0.528 (inactive),0.34 (inactive),-0.205 (inactive),0.194 (inactive),0.336 (inactive),0.0874 (inactive),0.439 (inactive),0.681 (inactive)
UniProt Q5T2D3,0.0213 (inactive),-0.301 (inactive),-0.208 (inactive),-0.128 (inactive),-0.269 (inactive),-0.159 (inactive),-0.226 (inactive),-0.0544 (inactive),-0.17 (inactive),-0.141 (inactive),-0.0477 (inactive),-0.0257 (inactive),-0.314 (inactive),-0.239 (inactive),-0.00242 (inactive),-0.0389 (inactive),-0.998 (inactive)
UniProt O00507,0.374 (inactive),0.0497 (inactive),-0.0879 (inactive),-0.429 (inactive),-0.148 (inactive),0.12 (inactive),0.023 (inactive),0.0709 (inactive),0.409 (inactive),-0.563 (inactive),-0.51 (inactive),0.333 (inactive),0.0321 (inactive),0.0835 (inactive),0.383 (inactive),-0.338 (inactive),-0.568 (inactive)
USP5 (UniProt P45974),0.195 (inactive),0.3 (inactive),-0.0515 (inactive),-0.178 (inactive),0.00747 (inactive),0.487 (inactive),-0.18 (inactive),-0.356 (inactive),0.0301 (inactive),-0.648 (inactive),-0.209 (inactive),0.18 (inactive),-0.00567 (inactive),-0.0477 (inactive),0.0345 (inactive),0.0924 (inactive),-0.784 (inactive)
OTUD7B (UniProt Q6GQQ9),0.0222 (inactive),-1.59 (active),-1.86 (active),-0.521 (inactive),-0.504 (inactive),-0.33 (inactive),-1.28 (active),-0.708 (inactive),-0.151 (inactive),-0.187 (inactive),-0.43 (inactive),-0.18 (inactive),-1.84 (active),-1.31 (active),-0.129 (inactive),-0.96 (inactive),-1.56 (active)
UniProt Q8TE49,-0.309 (inactive),-0.893 (inactive),-1.99 (active),-0.301 (inactive),-0.547 (inactive),-0.46 (inactive),-0.679 (inactive),-0.769 (inactive),-0.452 (inactive),-0.537 (inactive),-0.377 (inactive),-0.312 (inactive),-1.15 (active),-0.802 (inactive),-0.46 (inactive),-0.215 (inactive),-1.29 (active)
USP8 (UniProt P40818),0.058 (inactive),-0.288 (inactive),-0.13 (inactive),-0.147 (inactive),-0.531 (inactive),-0.314 (inactive),-0.16 (inactive),-0.0703 (inactive),-0.125 (inactive),-0.197 (inactive),-0.245 (inactive),-0.233 (inactive),-0.572 (inactive),-0.442 (inactive),0.167 (inactive),-0.538 (inactive),-0.963 (inactive)
